Compound activity deposited in PubChem BioAssay by several laboratories.
A selection: hits, their analogues and other compounds. The true share with any hit is near 4.2%.
tim10-1 inh: growth inhibitors of tim10-1 mutant yeast, primary screen, luminescence, uHTS; S. cerevisiae tim10-1 ts strain growth, BacTiter-Glo, 24 h; inhibition, % at 20 µM; actives 2.2% (n = 330,000);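 active = inhibition of at least 40%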;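 also: mutant grown at 25 °C; 0% = DMSO wells with yeast and 100% = wells holding no yeast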
TIM10 inh: growth inhibitors of isogenic TIM10 control yeast, primary screen, counter-screen for tim10-1 yeast inhibitor project, luminescence, uHTS; S. cerevisiae TIM10 strain growth, BacTiter-Glo luminescence, 24 h; inhibition, % at 10 µM; actives 1.4% (n = 330,000); AID 463195, 2010;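 active = inhibition of 40% or more at the single tested concentration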;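 also: wild-type TIM10 isogenic control strain grown at permissive 25 °C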
PfHsp90 set2: growth inhibition of PfHsp90-expressing yeast, primary screen, antimalarial PfHsp90 inhibitor project, S. cerevisiae, BacTiter-Glo luminescence, single point, set 2; BacTiter-Glo ATP, 48 h; yeast lacking PDR1 and PDR3 efflux regulators; inhibition, % at 9.4 µM; actives 0.32% (n = 310,000); AID 504621, 2011;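 active = every replicate shows inhibition above about 80%, whatever the replicate mean, limit read from the data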;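 also: 0% = DMSO neutral controls and 100% = 20 µM radicicol positive controls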
tim23-1 inh: growth inhibitors of tim23-1 mutant yeast, primary screen, luminescence, uHTS; AID 463212, 2010; S. cerevisiae tim23-1 growth, BacTiter-Glo luminescence, 24 h; inhibition, % at 20 µM; actives 1.3% (n = 330,000);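 active = growth inhibition of the mutant yeast at or above 50%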;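 also: temperature-sensitive mutant grown at 25 °C; plate controls were DMSO-treated mutant yeast for no effect and medium wells lacking yeast for full effect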
NALP1 yeast inh: NALP1 inflammasome inhibitors in reconstituted yeast, colorimetric, S. cerevisiae, triplicate retest; actives 0.61% (n = 280,000); S. cerevisiae NALP1/ASC/caspase-1 growth, X-gal OD620, 72 h; inhibition, % at 10 µM; AID 2071, 2009; in the data active = inhibition mostly above about 24%, no sharp cut-off; inactive = mostly below about 32%
NALP3 yeast inh: NALP3 inflammasome inhibitors in reconstituted yeast, primary screen, luminescence, uHTS; Yeast reconstituted NLRP3/ASC/caspase-1, beta-gal luminescence, 24 h; inhibition, % at 10 µM; actives 0.39% (n = 330,000);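 active = inhibition of 50% or more; inactive = inhibition below 50%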;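 also: plate controls were induced DMSO wells for no effect and uninduced yeast grown without galactose for full effect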
Starred values were filed as active, the others as inactive; / = not tested or not shown.

SMILES	tim10-1 inh	TIM10 inh	PfHsp90 set2	tim23-1 inh	NALP1 yeast inh	NALP3 yeast inh
O=C(O)c1c[nH]c2ccc(S(=O)(=O)N(CCCl)CCCl)cc12	3	8	/	-2	40*	8
O=C1NC(=S)NC(=O)C1=Cc1ccc(Br)s1	15	14	123*	31	2	17
O=[N+]([O-])c1oc2ccc3ccccc3c2c1CCO	/	/	136*	/	/	/
COC(=O)C1=C(C(=O)OC)C2OC1c1cc3ccccc3cc12	/	/	132*	/	/	/
Fc1ccc(C(OCCN2CCCC2)c2ccc(Br)cc2)cc1 (stereo not drawn)	32	30	-19	23	47*	42
CC(=NCc1ccco1)c1c(O)n(C)c(=O)n(C)c1=O	12	8	/	8	42*	9
CCCCn1c(O)c(C(CC)=NCCN2CCOCC2)c(=O)[nH]c1=O	2	-2	-10	8	44*	27
Clc1ccc(C(Cn2ccnc2)OCc2csc3c(Cl)cccc23)c(Cl)c1 (stereo not drawn)	-6	-63	86*	48	/	21
c1cncc(CNC2CCCC2)c1	-1	7	-17	-4	30*	14
CCCCN(Cc1ccccc1)C1CCN(CCc2ccccc2)CC1	-26	-4	29	2	48*	31
CCOc1cc(-c2nc3c(C)cccn3c2NCC2CCCO2)ccc1O (stereo not drawn)	22	31	7	17	7	3
C[C@]12CCC3C(CC[C@H]4C[C@H](O)CC[C@]34C)C1C[C@@H](O)[C@@H]2O (stereo partly drawn)	-6	-8	/	4	/	44
Cn1c(O)c(C(c2ccccn2)c2c(O)n(C)c(=S)[nH]c2=O)c(=O)[nH]c1=S	17	15	-20	14	-12	11
Clc1ccc(CCC(Cn2ccnc2)Sc2c(Cl)cccc2Cl)cc1 (stereo not drawn)	-7	-63	88*	-39	/	20
O=C(CCc1nnc2ccc(NCc3ccccc3)nn12)N1CCC2(CC1)OCCO2	0	11	-16	-4	-13	11
COc1ccc2oc3c(c2c1)NC(=O)CN=C3c1ccccc1	23	18	5	15	23*	13
Cc1ccc(N=C(N(C)C)P(=O)(N(C)C)N(C)C)cc1	0	-1	18	35	24*	11
CN1C2CCC1/C(=C/c1ccccn1)C(=O)/C2=C\c1ccccn1	/	/	21	/	101*	/
CCC(C)N=Cc1c(O)n(-c2ccccc2)c(=O)[nH]c1=O (stereo not drawn)	10	6	-17	-3	7	7
COC1CCC(OC2CC(C3(C)CCC4(CC(O)C(C)C(C(C)/C=C(\C)C(=O)C(C)CC(C)C(=O)O)O4)O3)OC3(OC(C4OC(O)(CO)C(C)CC4C)CC3C)C2C)OC1C (stereo not drawn)	/	/	106*	/	/	/
CC1=NN(Cc2c[nH]c3ccccc23)C(C)(C)C1	8	2	-13	10	2	-9
O=c1[nH]c(=S)n(Cc2ccc(F)cc2)c(O)c1/C=N/N1CCCCCC1	20	-1	-10	0	46*	8
C[C@]12CCC3[C@@H](CCC4=CC(=O)CC[C@@]43CO)C1CCC2=O (stereo partly drawn)	5	-14	-3	12	23	1
O=P1(Oc2ccccc2)C[C@@H](O)[C@@H](O)[C@H](COCc2ccccc2)O1 (stereo partly drawn)	-13	1	-3	-11	-7	5
Oc1cc(Cl)c(Cl)c(Cl)c1Cl	/	/	104*	/	/	/
SMILES	tim10-1 inh	TIM10 inh	PfHsp90 set2	tim23-1 inh	NALP1 yeast inh	NALP3 yeast inh
COc1ccc(C(c2ccc(OC)cc2)C(Cl)(Cl)Cl)cc1	-15	-5	-2	-2	/	17
CCOP(=O)(OCC)C(O)c1ccc(OC)c(OC)c1 (stereo not drawn)	-4	-8	-4	-6	-6	-1
COC(=O)C1=C(c2ccc(Cl)c(C(F)(F)F)c2)C[C@@H]2CC[C@H]1N2C(=O)N1CCC(O)(c2ccc(Cl)cc2)CC1	-1	14	-27	16	/	28
CC(=O)OC1N=C(c2ccccc2)c2ccccc2NC1=O (stereo not drawn)	4	5	-9	7	-7	6
CCC(=NCc1ccc2c(c1)OCO2)c1c(O)n(C2CCCCC2)c(=O)[nH]c1=O	15	27	-34	20	32	21
C[C@]12CC(=CO)C(=O)C[C@@H]1CC[C@@H]1[C@@H]2CC[C@@]2(C)[C@H]1CC[C@]2(C)O	/	/	/	/	16	/
CN(C)[C@@H]1C(=O)C(C(N)=O)=C(O)[C@@]2(O)C(=O)C3=C(O)c4c(O)ccc(Cl)c4[C@@](C)(O)C3C[C@@H]12 (stereo partly drawn)	/	/	13	/	132*	/
